Experimental data: the supplement of paper PMC7411054
Where a name gives a salt, the structure may show the parent alone.

system: HepG2-ACTB-RAB5A; experiment: phenotypically active (imaging signature differs from DMSO and reproducible) at any of 0.3-9 uM (binary (1 = active, 0 = inactive)); higher = active; details: treatment time: 24 h
In short: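 Fifteen gene-edited A549, HepG2 and WPMY1 reporter lines (BFP segmentation plus GFP and RFP/FusionRed markers) were treated at 0.3, 1, 3 or 9 µM for 24 h, four wells each, then imaged live. Live-cell features per well were normalised to DMSO control wells. Deviation required ≥3 of 4 wells beyond the 95th percentile of DMSO Euclidean distances, and reproducibility required median replicate Pearson correlation above the 95th percentile of non-replicates. Phenotypic activity needed both criteria.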

Row | SMILES | phenotypically active
1 | CC[C@H]1CN2CC[C@H]1C[C@@H]2[C@@H](O)c1ccnc2ccc(OC)cc12 [Hydroquinidine HCl] | 0 (inactive)
2 | COc1cc2c(c(OC)c1OC)-c1ccc(O)c(=O)cc1[C@@H](N)CC2 [Trimethylcolchicinic acid] | 0 (inactive)
3 | C[C@@]1(CO)[C@H](O)CC[C@@]2(C)[C@H]1CC[C@H]1C[C@@H]3C[C@@]12CC[C@]3(O)CO [Aphidicolin] | 1 (active)
4 | COC(=O)[C@@]1(O)C[C@H]2O[C@]1(C)n1c3ccccc3c3c4c(c5c6ccccc6n2c5c31)C(=O)NC4 | 1 (active)
5 | COc1ccc(N(C(=O)Oc2c(C)cccc2C)c2ccnc(Nc3ccc(N4CCN(C)CC4)cc3)n2)c(OC)c1 | 1 (active)
6 | COc1ccc2c(c[n+](C)c3c4cc5c(cc4ccc23)OCO5)c1OC [Chelerythrine chloride] | 0 (inactive)
7 | CC[C@@H]1C=CC=CC[C@H](C)[C@@H](O)[C@](C)(O)C(=O)[C@H](C)[C@@H](O)[C@H](C)C(=O)[C@H](C)[C@@H](O)[C@H](C)C=CC(=O)O[C@H]2[C@@H](C)[C@@H](CC1)O[C@@]1(CC[C@@H](C)[C@@H](C[C@H](C)O)O1)[C@@H]2C [Oligomycin A] | 1 (active)
8 | CC(C)[C@@]1(NC(=O)[C@@H]2C[C@@H]3c4cccc5[nH]cc(c45)C[C@H]3N(C)C2)O[C@@]2(O)[C@@H]3CCCN3C(=O)[C@H](Cc3ccccc3)N2C1=O [Dihydroergocristine mesylate] | 1 (active)
9 | O=c1[nH]c2ccccc2n1C1CCN(CCCC(c2ccc(F)cc2)c2ccc(F)cc2)CC1 [pimozide] | 1 (active)
10 | C[C@]12CC[C@H]3[C@@H](CC[C@]4(O)C[C@@H](O)CC[C@]34C=O)[C@@]1(O)CC[C@@H]2C1=CC(=O)OC1 [Strophanthidin] | 1 (active)
11 | CN1CCC2=C[C@H](O)[C@H]3OC(=O)c4cc5c(cc4[C@H]3[C@@H]21)OCO5 [Hippeastrine hydrobromide] | 0 (inactive)
12 | C=C1[C@@H](O)C2C=CC[C@H](C)C(=O)[C@](C)(O)C=C[C@@H](OC(C)=O)[C@]23C(=O)N[C@H](Cc2ccccc2)[C@@H]3[C@@H]1C (stereo partly drawn) [Cytochalasin D] | 1 (active)
13 | COc1ccc(C[C@H]2NC[C@H](O)[C@H]2OC(C)=O)cc1 [Anisomycin] | 1 (active)
14 | C[C@@H]1CC[C@H]2[C@@H](C)C(=O)O[C@@H]3O[C@@]4(C)CC[C@@H]1[C@]32OO4 [Artemisinin] | 1 (active)
15 | O=C1NC(=O)c2c1c1c3ccccc3n3c1c1c2c2ccccc2n1C1CCC3O1 | 0 (inactive)
16 | Cc1sc2c(c1C)C(c1ccc(Cl)cc1)=N[C@@H](CC(=O)OC(C)(C)C)c1nnc(C)n1-2 | 1 (active)
17 | CN1C[C@H](C(=O)N[C@]2(C)O[C@@]3(O)[C@@H]4CCCN4C(=O)[C@H](Cc4ccccc4)N3C2=O)C[C@@H]2c3cccc4[nH]cc(c34)C[C@H]21.CN1C[C@H](C(=O)N[C@]2(C)O[C@@]3(O)[C@@H]4CCCN4C(=O)[C@H](Cc4ccccc4)N3C2=O)C[C@@H]2c3cccc4[nH]cc(c34)C[C@H]21 [dihydroergotamine] | 1 (active)
18 | C[C@@]12C(=O)OC(=O)[C@]1(C)[C@H]1CC[C@@H]2O1 [Cantharidin] | 1 (active)
19 | COc1cc2c(c(OC)c1OC)-c1ccc(OC)c(=O)cc1[C@@H](NC(C)=O)CC2 [colchicine] | 1 (active)
20 | CC(C)(O)[C@H]1O[C@H]2CC[C@@]3(C)[C@@](O)(CC[C@H]4Cc5c([nH]c6ccccc56)[C@@]43C)C2=CC1=O [paxilline] | 1 (active)
21 | N#CC(C#N)=NNc1cccc(Cl)c1 | 1 (active)
22 | Cc1c(C(=O)Nc2cccc(C(F)(F)F)c2)cc(-c2ccccc2)n1CCCN1CCOCC1 | 0 (inactive)
23 | CCN1CCN(C(=O)Cc2ccc(Nc3ncc(F)c(Nc4ccc(C(=O)Nc5ccccc5Cl)cc4)n3)cc2)CC1 | 1 (active)
24 | CC(C)(C)c1cc(C=C(C#N)C#N)cc(Br)c1O | 0 (inactive)
25 | O=C(NCCN1CCC2(CC1)C(=O)NCN2c1cccc(F)c1)c1ccc(F)c(F)c1 [ML 298 hydrochloride] | 1 (active)
26 | CC(C)(N)Cc1ccccc1 [phentermine] | 1 (active)
27 | CCn1cnc2c(Nc3cccc(Cl)c3)nc(N[C@H]3CCCC[C@H]3N)nc21 | 1 (active)
28 | O=C(Nc1ccncc1)C(=O)c1cn(Cc2ccc(Cl)cc2)c2ccccc12 [Indibulin] | 1 (active)
